Results on six compounds are retold here after PubChem BioAssay (NCATS).

Test [1] addresses Lysosomal acid glucosylceramidase (Homo sapiens) (UniProt P04062). Nature of the test: Glucocerebrosidase-p2 (AID 348; in the data active means potency below about 10 µM; further: potency means the concentration at half of the fitted maximal effect). As to conditions: purified GBA, blue fluorogenic substrate, 40 min. The essentials: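 Normal human glucocerebrosidase (0.2 nM) with blue fluorogenic substrate (80 uM final) in citrate/phosphate pH 5.9 with 10mM sodium taurocholate, 0.01% tween-20; 40 min RT, NaOH/glycine stop; fluorescence Ex 365/Em 440; AC50 from a titration from 0.6 nM upwards.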

A short description of test [2]: AP1 Signaling Pathway (AID 357).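 Further: ME-180 reporter cells stimulated with EGF at its EC50 level; on the % scale 0 is the no-effect control and ±100 the full control effect.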 The conditions noted are these: ME-180 AP-1-bla reporter, EGF-induced, beta-lactamase ratio, 5 h; at 7.69 µM (top of the series) unless noted. The essentials: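 AP-1-bla ME-180 cells, Opti-MEM + 0.5% dialyzed FBS, plated overnight 37 °C. Cpd titration + EC50 EGF, 5 h 37 °C. CCF4 2.5 h RT; ex 405, em 460/530 ratio → %activity, AC50.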

In test [3] the target is Cytochrome P450 1A2 (Homo sapiens) (UniProt P05177). Nature of the test: p450-cyp1a2 (AID 410; calls by dose curve; further: potency means the concentration at half of the fitted maximal effect;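 on activity change, negative = inhibition: -100% = full effect of reference inhibitor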). The conditions noted are these: recombinant CYP1A2, luciferin-ME demethylation, luminescence; series mostly up to 57 µM. The essentials:
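Read-out is luminescence from luciferin produced by CYP1A2 demethylation of Luciferin-ME (100uM, at Km). Detection reagent stopped the 60 min NADPH-dependent reaction; signals were normalized to 57 uM furafylline.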

Test [4] in a line: NFAT Signaling Pathway (AID 444).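 Further: carbachol stimulus at about its EC50 of 1 µM final; on the % scale 0 is the no-effect control and ±100 the full control effect.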 As to conditions: Jurkat NFAT-bla M1, carbachol, beta-lactamase ratio, 5 h; at 7.69 µM (top of the series) unless noted. The essentials: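 Jurkat cells carrying an NFAT-driven β-lactamase reporter and co-transfected muscarinic M1 receptor were treated with compound plus carbachol (1 uM final, an EC50 level) for 5 h at 37 °C. CCF4 loading followed for 1 h at RT; 460/530 nm ratio gave %activity.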

Test [5] is described as follows: Stat Signaling Pathway (AID 446).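 Further: ME-180 cervical cancer cells given 40 pM IL-6 alongside compound; SIE-controlled beta-lactamase reporter measured as 460/530 nm FRET emission ratio; on the % scale 0 is the no-effect control and ±100 the full control effect.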 As to conditions: ME-180 (cervical carcinoma) SIE beta-lactamase reporter, IL-6 stimulated, 5 h; at 7.69 µM (top of the series) unless noted. The essentials: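 Compound effects on IL-6-induced STAT reporter activity were measured in ME-180 cells. After overnight culture, cells were co-treated with 40 pM IL-6 for 5 hrs before beta-lactamase substrate loading at room temperature.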

For test [6], the target named is Glucocorticoid receptor (Homo sapiens) (UniProt P04150). Nature of the test: GR-EFC Redistribution (AID 451; calls by dose curve; further: potency means the concentration at half of the fitted maximal effect). The conditions noted are these: CHO-K1 GR-EFC translocation, beta-gal luminescence, 2 h. The essentials: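 CHO-K1 cells stably expressing nuclear-localized β-gal enzyme acceptor and GR fused C-terminally to the enzyme donor fragment; ligand-driven nuclear translocation restores β-gal by complementation. Compounds titrated up to 46 uM final, 2 h at 37 °C; luminescence read.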

Test [7] addresses Mitogen-activated protein kinase 10 (Mus musculus) (UniProt Q61831). Nature of the test: JNK3 AlphaScreen Assay (AID 530).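 Further: kinase came from lysate of stimulated human HepG2 cells; on the % scale 0 is the no-effect control and ±100 the full control effect.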 The conditions noted are these: JNK3 lysate, c-Jun phosphorylation; series mostly up to 57.1 µM. The essentials: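 Biotinylated GST-cJun(1-79) served as substrate for JNK3 in HepG2 lysates stimulated with IL-1beta and TNF-alpha. ATP was 10 uM final, pH 7.6. Ser73 phosphorylation was quantified by AlphaScreen (680 nm excitation).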
(In general: Bead proximity is the source of the signal in Alpha formats.)

Test [8] has as its target 3',5'-cyclic-AMP phosphodiesterase 4B (Homo sapiens) (UniProt Q07343). Nature of the test: qHTS Assay for Inhibitors of PDE-IV (AID 607; active means well fitted activation curve with a large enough effect in the main read-out, with a control signal flat, not every such curve was filed as active; further: % of control where 0% means no effect). The conditions noted are these: HEK293 ACTOne CNG channel cells, membrane potential fluorescence; series mostly up to 22.9 µM. The essentials:
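ACTOne HEK293 cells carry a modified cAMP-gated CNG channel and express endogenous PDE4; plated 1000 cells/well, compounds up to 22.9 uM final. Membrane-potential dye fluorescence (ex 535/em 590) was read; parental cells received 10 uM forskolin + 100 uM RO 20-1724.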
A general note: Quantitative high-throughput screening tests each substance at several concentrations.

For test [9], the target named is Cytochrome P450 2C9 (Homo sapiens) (UniProt P11712). The test can be described thus: qHTS Assay for Inhibitors and Substrates of Cytochrome P450 2C9 (AID 883; active means well fitted curve in the direction sought with a large enough effect; an effect the other way counts as inactive or inconclusive; further: nearly all actives have a fitted effect of over 60% in size; further: potency means the concentration at half of the fitted maximal effect). The conditions noted are these: recombinant CYP2C9, luciferin-H luminescence, 60 min; series mostly up to 57.1 µM. The essentials: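 A luminogenic readout tracked human CYP2C9 (10nM) converting deoxyluciferin (100uM, at KM) in 25mM KPO4 during 60 min at 37C with regenerated NADPH. Values normalized to 57uM sulphaphenazole as complete inhibition.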

The target in test [10] is Cytochrome P450 3A4 (Homo sapiens) (UniProt P08684). The test can be described thus: qHTS Assay for Inhibitors and Substrates of Cytochrome P450 3A4 (AID 884; active means well fitted curve in the direction sought with a large enough effect; an effect the other way counts as inactive or inconclusive; further: nearly all actives have a fitted effect of over 50% in size; further: potency means the concentration at half of the fitted maximal effect). As to conditions: recombinant CYP3A4, Luciferin-PPXE luminescence; series mostly up to 57.1 µM. The essentials:
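Luminescent readout of luciferin produced by CYP3A4 (20 nM) dealkylation of Luciferin-PPXE, 25 uM (its KM). NADPH-driven reaction ran 60 min at RT after 10 min compound preincubation; data scaled to 57 uM ketoconazole as 100% inhibition.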

Test [11] is described as follows: qHTS Assay for Lipid Storage Modulators (AID 1519; calls by dose curve). The conditions noted are these: Drosophila S3 cells, BODIPY lipid droplet/cell ratio, laser cytometry, cells loaded with oleic acid; for activity change, negative = inhibition: at 57.5 µM (top of the series). The essentials: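 Cells seeded at 5,000 per well were treated with compounds over a concentration series and loaded with oleic acid (400 uM, as added). Lipid droplet fluorescence (488 nm excitation, 500-530 nm channel) was read by laser-scanning cytometry and normalized to 20 uM Triacsin C.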

Test [12] in a line: Primary qHTS for small molecule stabilizers of the endoplasmic reticulum resident proteome: Secreted ER Calcium Modulated Protein (SERCaMP) assay (AID 1508630; active means well fitted curve in the direction sought with a large enough effect; an effect the other way counts as inactive or inconclusive; further: on the % scale 0 is the no-effect control and ±100 the full control effect). As to conditions: SH-SY5Y GLuc-SERCaMP (Gaussia luciferase released on ER calcium loss) secretion, thapsigargin, luminescence; series mostly up to 38.4 µM. The essentials:
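The SH-SY5Y reporter protocol was run at 3 concentrations up to 38.3 uM (primary) or 11 concentrations (follow-up): 16 h compound, 100 nM thapsigargin for 4 h, then extracellular luciferase luminescence.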

The target in test [13] is Cytochrome P450 3A4 (Homo sapiens) (UniProt P08684). The test can be described thus: qHTS Assay for Activators of Cytochrome P450 3A4 (AID 885; active means well fitted curve in the direction sought with a large enough effect; an effect the other way counts as inactive or inconclusive; further: potency means the concentration at half of the fitted maximal effect; nearly all actives have a fitted effect of over 65% in size). The conditions noted are these: recombinant CYP3A4, Luciferin-PPXE luminescence, 60 min; series mostly up to 57.1 µM. The essentials:
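CYP3A4 activity: Luciferin-PPXE O-dealkylation, 25uM substrate, 200mM KPO4, RT throughout. Read-out is luciferase luminescence; higher values reflect activation.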

Where [14] appears, read: measured here: cell count channel max response.
The mark [15] stands for this setting: measured here: lipid channel max response.

Results filed as inconclusive are left out. The source made the active and inactive calls. Unless noted, the call rests on the fitted dose curve; in most records, active means well fitted curve in either direction with a large enough effect (not every such curve was filed as active); inconclusive means small, poorly fitted or top-dose-only effect, or another doubt; inactive means flat fitted curve, though single readings scatter.

Cytochrome P450 1A2 (Homo sapiens), sequence (P05177 whole entry, looked up): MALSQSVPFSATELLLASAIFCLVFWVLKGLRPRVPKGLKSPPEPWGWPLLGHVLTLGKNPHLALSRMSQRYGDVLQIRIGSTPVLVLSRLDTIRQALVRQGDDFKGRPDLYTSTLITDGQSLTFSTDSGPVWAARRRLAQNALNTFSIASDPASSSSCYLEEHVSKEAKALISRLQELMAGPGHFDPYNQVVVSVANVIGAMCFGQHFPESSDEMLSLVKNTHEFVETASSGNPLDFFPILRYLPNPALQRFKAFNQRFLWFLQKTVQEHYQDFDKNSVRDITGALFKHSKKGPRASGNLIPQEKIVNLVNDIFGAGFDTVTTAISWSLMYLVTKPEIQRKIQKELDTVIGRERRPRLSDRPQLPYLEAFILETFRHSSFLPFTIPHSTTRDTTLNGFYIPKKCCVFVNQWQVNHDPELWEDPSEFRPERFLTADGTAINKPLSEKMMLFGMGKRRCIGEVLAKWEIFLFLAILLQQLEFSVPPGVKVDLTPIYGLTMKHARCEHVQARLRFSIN
Lysosomal acid glucosylceramidase (Homo sapiens), sequence (P04062 whole entry, looked up): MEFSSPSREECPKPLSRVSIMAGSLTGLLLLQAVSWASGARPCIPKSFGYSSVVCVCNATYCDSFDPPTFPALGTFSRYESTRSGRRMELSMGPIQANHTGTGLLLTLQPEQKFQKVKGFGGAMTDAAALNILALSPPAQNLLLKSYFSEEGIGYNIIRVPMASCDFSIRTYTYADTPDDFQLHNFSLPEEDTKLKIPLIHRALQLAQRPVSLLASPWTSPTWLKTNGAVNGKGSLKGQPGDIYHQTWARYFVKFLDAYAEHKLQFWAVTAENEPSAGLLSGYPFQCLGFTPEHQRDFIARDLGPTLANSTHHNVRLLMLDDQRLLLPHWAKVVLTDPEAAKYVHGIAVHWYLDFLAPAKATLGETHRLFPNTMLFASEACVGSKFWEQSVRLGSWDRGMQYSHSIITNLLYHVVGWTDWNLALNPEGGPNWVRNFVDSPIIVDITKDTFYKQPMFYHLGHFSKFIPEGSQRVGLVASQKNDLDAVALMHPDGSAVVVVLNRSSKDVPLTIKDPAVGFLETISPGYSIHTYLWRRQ
3',5'-cyclic-AMP phosphodiesterase 4B (Homo sapiens), sequence (Q07343 whole entry, looked up): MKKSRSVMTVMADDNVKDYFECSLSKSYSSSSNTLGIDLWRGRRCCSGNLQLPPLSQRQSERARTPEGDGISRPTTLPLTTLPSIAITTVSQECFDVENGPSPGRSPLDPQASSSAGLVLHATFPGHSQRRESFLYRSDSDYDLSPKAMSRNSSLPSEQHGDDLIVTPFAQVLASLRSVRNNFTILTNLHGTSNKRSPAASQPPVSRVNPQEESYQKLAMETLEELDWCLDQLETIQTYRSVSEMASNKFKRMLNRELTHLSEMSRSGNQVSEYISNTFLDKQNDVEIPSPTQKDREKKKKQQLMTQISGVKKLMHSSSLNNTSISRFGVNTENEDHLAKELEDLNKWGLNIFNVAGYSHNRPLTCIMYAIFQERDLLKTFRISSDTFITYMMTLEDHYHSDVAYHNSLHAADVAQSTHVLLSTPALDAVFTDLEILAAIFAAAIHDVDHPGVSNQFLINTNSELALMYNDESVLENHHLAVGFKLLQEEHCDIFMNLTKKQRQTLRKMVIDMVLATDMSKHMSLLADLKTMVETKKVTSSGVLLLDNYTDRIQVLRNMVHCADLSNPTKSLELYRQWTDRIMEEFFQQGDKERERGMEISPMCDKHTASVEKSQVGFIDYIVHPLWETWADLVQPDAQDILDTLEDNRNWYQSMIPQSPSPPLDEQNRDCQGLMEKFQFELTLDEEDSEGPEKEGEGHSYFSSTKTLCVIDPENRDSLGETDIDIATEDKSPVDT
Glucocorticoid receptor (Homo sapiens), sequence (P04150 whole entry, looked up, the tested form may be a part): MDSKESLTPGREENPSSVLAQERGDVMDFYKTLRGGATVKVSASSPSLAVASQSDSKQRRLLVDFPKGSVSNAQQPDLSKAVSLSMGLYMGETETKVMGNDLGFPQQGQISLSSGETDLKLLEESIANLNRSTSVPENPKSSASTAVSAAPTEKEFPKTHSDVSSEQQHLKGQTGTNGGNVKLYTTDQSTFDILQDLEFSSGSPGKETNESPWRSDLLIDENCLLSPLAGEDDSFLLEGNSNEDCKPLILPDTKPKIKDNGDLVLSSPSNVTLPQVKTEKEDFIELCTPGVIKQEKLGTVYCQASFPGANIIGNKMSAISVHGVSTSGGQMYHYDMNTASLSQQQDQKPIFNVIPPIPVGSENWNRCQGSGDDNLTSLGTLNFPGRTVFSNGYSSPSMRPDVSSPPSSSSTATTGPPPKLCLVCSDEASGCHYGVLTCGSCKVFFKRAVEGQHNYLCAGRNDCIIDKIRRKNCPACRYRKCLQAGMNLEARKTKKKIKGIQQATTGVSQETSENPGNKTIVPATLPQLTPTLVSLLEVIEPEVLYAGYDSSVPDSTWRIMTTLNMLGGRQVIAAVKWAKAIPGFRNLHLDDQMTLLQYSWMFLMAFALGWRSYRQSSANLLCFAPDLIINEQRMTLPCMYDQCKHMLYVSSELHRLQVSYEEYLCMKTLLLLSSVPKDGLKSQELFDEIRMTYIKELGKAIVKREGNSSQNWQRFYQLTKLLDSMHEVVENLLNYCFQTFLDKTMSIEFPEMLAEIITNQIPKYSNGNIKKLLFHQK
Cytochrome P450 3A4 (Homo sapiens), sequence (P08684 whole entry, looked up): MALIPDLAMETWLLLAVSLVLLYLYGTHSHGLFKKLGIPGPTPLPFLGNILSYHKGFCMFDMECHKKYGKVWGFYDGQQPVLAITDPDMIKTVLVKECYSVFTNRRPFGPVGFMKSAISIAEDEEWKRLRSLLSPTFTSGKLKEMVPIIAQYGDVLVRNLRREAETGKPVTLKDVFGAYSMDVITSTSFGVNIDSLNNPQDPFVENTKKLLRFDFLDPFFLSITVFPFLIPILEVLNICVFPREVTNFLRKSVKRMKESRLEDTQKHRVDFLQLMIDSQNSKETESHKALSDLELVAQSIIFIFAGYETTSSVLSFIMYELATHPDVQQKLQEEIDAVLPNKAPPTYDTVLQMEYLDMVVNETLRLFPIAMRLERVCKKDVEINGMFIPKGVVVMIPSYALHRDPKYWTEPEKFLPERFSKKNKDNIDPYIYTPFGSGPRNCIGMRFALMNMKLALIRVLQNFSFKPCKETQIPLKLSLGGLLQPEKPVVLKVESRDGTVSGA
Cytochrome P450 2C9 (Homo sapiens), sequence (P11712 whole entry, looked up): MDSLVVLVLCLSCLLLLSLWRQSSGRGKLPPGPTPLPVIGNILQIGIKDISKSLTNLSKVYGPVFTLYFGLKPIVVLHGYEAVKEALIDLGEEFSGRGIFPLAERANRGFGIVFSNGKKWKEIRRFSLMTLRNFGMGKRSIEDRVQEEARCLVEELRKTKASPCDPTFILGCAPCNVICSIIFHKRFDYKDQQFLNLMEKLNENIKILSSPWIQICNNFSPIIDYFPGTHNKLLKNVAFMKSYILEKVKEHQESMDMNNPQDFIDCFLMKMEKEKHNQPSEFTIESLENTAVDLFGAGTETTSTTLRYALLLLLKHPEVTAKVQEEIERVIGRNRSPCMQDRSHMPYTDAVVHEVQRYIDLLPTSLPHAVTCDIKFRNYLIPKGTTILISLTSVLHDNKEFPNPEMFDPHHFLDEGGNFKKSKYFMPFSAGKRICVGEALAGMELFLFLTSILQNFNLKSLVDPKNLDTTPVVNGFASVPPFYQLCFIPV

On to `COc1ccccc1CN1CC[C@@]2(CCCN(C(=O)c3c(C)noc3C)C2)C1`, for which the results for the Potency in test [1], in [6] and in test [10] were > 11.4 µM (inactive), > 46 µM (inactive) and 1.58 µM (active), respectively. Moreover, the activity change, negative = inhibition in [2] was -0.263% (inactive); in [4], -13.2% (inactive); in test [11], 6.24% (inactive). Moreover, the Potency result in test [3], in test [8], in [9] and in test [12] was “inactive” throughout. Further, the activity, negative = inhibition in [5] was -3.34% (inactive). In [7], the compound was called inactive. Besides, the max response in test [11] (setting [14]) amounted to 6.8%; in test [11] (setting [15]), 12.8%.
For `COc1ccc(NC(=O)N2CCC3(CC2)CCN(C(=O)c2cnccn2)CC3)cc1`, the values for the Potency in test [1], in test [3] and in [6] were > 11.4 µM (inactive), 10 µM (active) and > 46 µM (inactive), respectively. Moreover, the figures for the activity change, negative = inhibition in test [2], in [4] and in test [11] were -11.1% (inactive), 9.86% (inactive) and 7.44% (inactive), respectively. Further, the activity, negative = inhibition in test [5] was 0.353% (inactive). Moreover, the call in test [7] was inactive. Also, the Potency entry in test [8] and in test [12] was “inactive” in each case. In addition, the max response in test [11] (setting [14]) was 7.1%; in test [11] (setting [15]), 18.9%.
For `CC(C)NC(=O)N1CCC2(CC1)CCN(C(=O)c1csnn1)CC2`, the Potency is > 11.4 µM (inactive) in test [1] and > 46 µM (inactive) in test [6]. Further, the activity change, negative = inhibition is -2.2% (inactive) in [2], 6.85% (inactive) in test [4] and 1.46% (inactive) in test [11]. Further, the Potency entry in test [3], in test [8] and in [12] was “inactive” each time. For the same compound, in test [5], the activity, negative = inhibition was -6.49% (inactive). For the same compound, the result in [7] was inactive. In addition, the max response is -0.0052% in [11] (setting [14]) and 5.7% in test [11] (setting [15]).
Consider `O=S(=O)(c1ccccc1)N1CCC2(CCN(C(c3ccccc3)c3ccccc3)CC2)CC1`, for which the Potency in test [1] is > 11.4 µM (inactive); in [6] it was > 46 µM (inactive); in test [9], 0.501 µM (active); in test [13], 12.6 µM (active). Besides, the activity change, negative = inhibition in test [2] was -13.4% (inactive); in test [4], -19.9% (inactive); in test [11] it was 6.93% (inactive). The Potency entry in [3], in [8], in test [10] and in test [12] was “inactive” each time. Moreover, the activity, negative = inhibition in test [5] is -5.59% (inactive). In test [7], the outcome was inactive. In addition, the max response in [11] (setting [14]) was 11.2%; in test [11] (setting [15]) it was 22.7%.
For the compound `COc1ccc(NC(=O)N2CC3(CCN(C(=O)c4cccn4C)CC3)C2)cc1`, the Potency in test [1] was > 11.4 µM (inactive); in test [6], > 46 µM (inactive). Further, the figures for the activity change, negative = inhibition in test [2], in test [4] and in test [11] were -10.5% (inactive), 14.9% (inactive) and 6.73% (inactive), respectively. Also, the Potency entry in test [3], in test [8] and in test [12] was “inactive” each time. For the same compound, in test [5], the activity, negative = inhibition was -11.3% (inactive). Besides, in [7], the compound was classed as inactive. Besides, the results for the max response in test [11] (setting [14]) and in test [11] (setting [15]) were 8.75% and 21.6%, respectively.
On to `CS(=O)(=O)N1CCC2(CCN(C(=O)Nc3cccc(C#N)c3)CC2)CC1`, for which the figures for the Potency in test [1] and in test [6] were > 11.4 µM (inactive) and > 46 µM (inactive), respectively. Also, the activity change, negative = inhibition was 2.04% (inactive) in test [2], 16.4% (inactive) in [4] and 2.84% (inactive) in test [11]. The Potency result in test [3], in [8] and in [12] was “inactive” each time. For the same compound, the activity, negative = inhibition in test [5] is -21% (inactive). Also, the compound was called inactive in test [7]. In addition, the figures for the max response in test [11] (setting [14]) and in test [11] (setting [15]) were -15.9% and -10.5%, respectively.
